# The campaign covered roughly 310,000 compounds. About 17,000 (5.5%) were called active. Where a call stands in place of a potency, no number is given. Another 11% or so got no clear call; they are omitted. This is one part of a sample in which actives are shown more often than they occur. Calls come from the whole dose curve; as a rule, active = well fitted inhibition curve with a large enough effect; inconclusive = small, poorly fitted or top-dose-only effect, or effect the other way; inactive = no such curve, though single readings can be large or run the other way.
# Target: Nuclear receptor ROR-gamma (Mus musculus) (UniProt P51450)
# Sequence (P51450 whole entry, looked up): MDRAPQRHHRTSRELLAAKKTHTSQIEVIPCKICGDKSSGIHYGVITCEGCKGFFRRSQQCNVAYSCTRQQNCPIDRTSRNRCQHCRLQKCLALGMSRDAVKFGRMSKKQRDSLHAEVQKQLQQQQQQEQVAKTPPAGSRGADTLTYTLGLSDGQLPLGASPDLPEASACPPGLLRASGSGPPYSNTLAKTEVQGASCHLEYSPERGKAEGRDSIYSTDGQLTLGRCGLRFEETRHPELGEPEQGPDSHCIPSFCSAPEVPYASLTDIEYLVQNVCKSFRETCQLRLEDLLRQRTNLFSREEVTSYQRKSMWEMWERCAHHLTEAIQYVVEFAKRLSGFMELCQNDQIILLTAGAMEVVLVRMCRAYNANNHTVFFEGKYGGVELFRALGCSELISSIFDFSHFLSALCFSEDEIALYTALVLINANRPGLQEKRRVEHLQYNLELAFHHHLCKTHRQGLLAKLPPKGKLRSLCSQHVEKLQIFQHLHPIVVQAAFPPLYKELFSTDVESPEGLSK
# Assay: qHTS for inhibitors of ROR gamma transcriptional activity; note: nearly all actives have a fitted effect of over 60% in size
# Settings: Drosophila S2 Gal4-RORgamma UAS-luciferase reporter, 20 h; series mostly up to 53.6 µM
# Summary of the method: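 Stably transfected Drosophila Schneider cells are the test system, with ROR gamma fused to Gal4 and luciferase under UAS control; luminescence is read after 20 hr of 700 uM copper sulfate induction at ambient temperature.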
# Potency is the fitted concentration of half-maximal effect.
row,SMILES,Potency
1,CCOC(=O)COn1c(=O)c(-c2ccc(OCC)cc2)[n+]([O-])c2ccccc21,inactive
2,O=c1c2ccccc2[nH]c(=S)n1CCN1CCC(=C(c2ccc(F)cc2)c2ccc(F)cc2)CC1,11.2 µM (active)
3,Cc1cccc(NC(=O)Cc2ccc(Br)cc2)n1,inactive
4,COCCn1c(SCC(=O)N2CCCCCC2)nc2c(c1=O)SCC2,inactive
5,CC(=O)NCCn1c(SCC(=O)Nc2ccc(C)cc2)nc2ccccc2c1=O,inactive
6,Cc1nc(S(=O)(=O)c2ccc(Br)cc2)nc2c1CCC2,inactive
7,CCN(CC(=O)NCCCN1CCOCC1)S(=O)(=O)c1cc(Cl)ccc1Cl,inactive
8,CCOC(OCC)c1ccc(/C=C\c2nccc(N)n2)cc1,inactive
9,O=C(NCCOCc1ccc(Cl)cc1)c1ncn[nH]1,inactive
10,Cc1cc(C)c2nc(NC(=O)C3CCCO3)sc2c1 (stereo unspecified),inactive
11,Cc1ccc(C)c(OCCC(=O)OCC(=O)N2CCN(c3ccccc3)CC2)c1,inactive
12,COc1ccc(C(=O)Nc2c(Cl)cc(Cl)cc2C(=O)N2CCC(C)CC2)cc1,inactive
13,Nc1[nH]c(=S)nc2nc(-c3ccccc3)c(-c3ccccc3)nc12,3.98 µM (active)
14,C=CCOc1ccc(/C=N/n2cncn2)cc1OC,inactive
15,CCN(CC)CCN1C(=O)C2C(C(=O)Nc3ccc(Br)cc3)C3C=CC2(O3)C1C(=O)NC1CCCCC1 (stereo unspecified),inactive
16,CCCCC[C@H]1CN(C2CCCCC2)C(=O)[C@@H]1CC(=O)NCc1ccc(OC)cc1,inactive
17,Cc1n[nH]c(=O)n1-c1ccc(C(C)C)cc1,inactive
18,C=CCC(Nc1ccccc1)c1cccc(OC)c1OC (stereo unspecified),inactive
19,CC(=O)c1ccc(NC(=O)c2ccc(-n3cncn3)c([N+](=O)[O-])c2)cc1,inactive
20,O=C(CCCCCn1c(=S)[nH]c2cc3c(cc2c1=O)OCO3)N1CCN(c2ccc(F)cc2)CC1,4.47 µM (active)
21,O=C(CC(=O)N/N=C\c1ccc(F)cc1)NCCc1ccccc1,inactive
22,CCOCC(=O)Nc1cc(OC)c(Cl)cc1OC,inactive
23,CCC(=O)c1ccc(OC(=O)/C=C/c2cc(OC)c(OC)c(OC)c2)cc1,inactive
24,COc1cccc(NC(=S)N(CCc2c(C)[nH]c3ccccc23)Cc2ccco2)c1,11.2 µM (active)
25,COc1cccc(NS(=O)(=O)c2ccc3[nH]cc(C(=O)NCCCOC(C)C)c(=O)c3c2)c1,inactive
26,CCCCNC(=O)c1c[nH]c2ccc(S(=O)(=O)Nc3ccc(OCC)cc3)cc2c1=O,7.94 µM (active)

row,SMILES,Potency
1,CC1CCC(NS(=O)(=O)c2ccc3c(c2)CC(=O)N3)CC1 (stereo unspecified),inactive
2,C/[N+]([O-])=C\c1ccc([N+](=O)[O-])o1,11.2 µM (active)
3,CCCn1c(=S)[nH]c2ccc(C(F)(F)F)cc21,inactive
4,Cc1cc(C)nc(N/N=C/c2ccncc2)n1,inactive
5,Cc1ccc(OCC(=O)NC(C)c2ccccc2)cc1C (stereo unspecified),inactive
6,CCCc1nn(C)c2c(=O)[nH]c(-c3cc(S(N)(=O)=O)ccc3OCC)nc12,inactive
7,COc1cccc(CSc2nc3nc(C)cc(C)n3n2)c1,inactive
8,O=C(NNC(=S)Nc1ccc(F)cc1)[C@H]1C[C@@H]1c1ccccc1,inactive
9,Cc1ccc(N(C(=O)c2snc(C(N)=O)c2N)C(C(=O)NCC2CCCO2)c2c[nH]c3ccccc23)cc1 (stereo unspecified),inactive
10,CCC(C)NC(=O)c1nn(C)c(=O)c2ccccc12 (stereo unspecified),inactive
11,CCCCOC(=O)c1ccc(N2C(=O)CC(N3CCN(C/C=C/c4ccccc4)CC3)C2=O)cc1 (stereo unspecified),inactive
12,O=C(/C=C/c1ccco1)Nc1cccc(-c2nc3ccccc3[nH]2)c1,inactive
13,O=C(N=C1SC2CS(=O)(=O)CC2N1c1cc(Cl)ccc1Cl)C1CC1 (stereo unspecified),inactive
14,COc1ccc(S(=O)(=O)NCCCCOc2ccc(Cl)cc2)cc1,inactive
15,CC(=O)NCCC(=O)Nc1nc(-c2ccc3c(c2)OCCO3)cs1,inactive
16,Cc1ccc(S(=O)(=O)N2CCC(C)CC2)cc1C(=O)NCc1ccccn1,inactive
17,CCn1c(=N)n(CC(=O)c2cccc(OC)c2)c2ccccc21,6.31 µM (active)
18,O=C(NCCc1ccc(Cl)cc1)c1cccc(N2CCCC2=O)c1,inactive
19,Cc1cccc(NC(=O)Nc2ccc(OCc3ccccc3)cc2)n1,inactive
20,CN(C)Cc1c(C(=O)N/N=C/c2ccccc2OCc2ccc(F)cc2)nnn1-c1nonc1N,inactive
21,CCCCn1c(SCC(=O)N2CCOCC2)nc2c1c(=O)n(C)c(=O)n2C,inactive
22,CCC(C)(C)C1CCC(=NNC(=O)c2ccc(Br)o2)CC1 (stereo unspecified),11.2 µM (active)
23,CCn1c(C(C)C)n[nH]c1=S,inactive
24,O=C(CCNS(=O)(=O)c1cccs1)N1CCN(c2ccc(F)cc2)CC1,inactive
25,c1ccc(-c2nnc3n2NC(c2ccc4c(c2)OCO4)S3)cc1 (stereo unspecified),7.94 µM (active)

# — PubChem BioAssay AID2551 (National Center for Advancing Translational Sciences (NCATS), 2010)
